# A selection: hits, their analogues and other compounds. The true share with any hit is near 3.6%.
# Rango dissoc inh = qHTS Assay for Inhibitors of RanGTP induced Rango (Ran-regulated importin-beta cargo) - Importin beta complex dissociation. Snurportin-1 (Homo sapiens) + GTP-binding nuclear protein Ran (Homo sapiens) + Importin …. Biochemical FRET Rango-importin beta, RanGTP-induced dissociation. Potency, µM (series often up to 46.1 µM). 340,000 compounds, 0.071% hits. AID 540253, 2011; calls by dose curve; also: nearly all actives have a fitted effect of over 45% in size
#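 FRET read at 45 min, room temperature: inhibitors block the CFP/YFP signal rise when RanGTP (0.6 uM Ran, 2 mM GTP, 0.2 uM RCC1) frees Rango (0.1 uM) from importin beta (0.25 uM). Pre-read after 5 min compound exposure flags interference.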
# PI5P4K alpha inh = qHTS for Inhibitors of phosphatidylinositol 5-phosphate 4-kinase (PI5P4K); 330,000 compounds, 1.2% hits; max response, %; PI5P4Kalpha enzyme, ADP-Glo luminescence, 60 min; hits give low values; Phosphatidylinositol 5-phosphate 4-kinase type-2 alpha (Homo sapiens), P48426; AID 652105, 2013; active = max response of -50% or lower; inconclusive = between -30% and -50%; inactive = -30% or higher; also: value at the top dose of about 77 µM
# Target sequence (P48426 whole entry, looked up): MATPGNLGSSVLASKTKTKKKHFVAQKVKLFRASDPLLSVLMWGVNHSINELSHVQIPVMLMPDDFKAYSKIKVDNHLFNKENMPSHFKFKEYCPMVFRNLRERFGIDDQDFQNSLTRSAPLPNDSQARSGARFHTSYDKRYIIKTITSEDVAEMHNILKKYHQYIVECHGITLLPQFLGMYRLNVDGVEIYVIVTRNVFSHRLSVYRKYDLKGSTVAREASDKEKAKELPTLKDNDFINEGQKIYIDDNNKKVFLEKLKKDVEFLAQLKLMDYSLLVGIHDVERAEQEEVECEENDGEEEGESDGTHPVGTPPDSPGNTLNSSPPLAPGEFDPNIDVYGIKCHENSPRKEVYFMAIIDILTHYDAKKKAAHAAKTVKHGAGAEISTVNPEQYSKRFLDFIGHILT
#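 Compounds were pin-transferred onto PI5P4Kalpha and substrate in HEPES pH 7.4 buffer with EGTA, CHAPS and 5% DMSO. ATP (5 microM final) started the reaction, which ran 60 minutes at room temperature before ADP-Glo detection.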
# PLK1 PBD inh = qHTS for Inhibitors of PLK1-PDB (polo-like kinase 1 - polo-box domain): Primary Screen | Serine/threonine-protein kinase PLK1 (Homo sapiens), P53350 | Plk1 PBD binding of FITC phosphopeptide, fluorescence polarization | Potency, µM, usual class: inhibitors | 360,000 compounds, 2.8% hits | AID 720504, 2013; also: series mostly up to about 57 µM; nearly all actives have a fitted effect of over 65% in size
# Rango-impB inh = qHTS Assay for Inhibitors of Rango (Ran-regulated importin-beta cargo) - Importin beta complex formation | Importin subunit beta-1 (Homo sapiens), Q14974 | Rango CFP/YFP FRET sensor + importin beta, 45 min | Potency, µM (series often up to 92.2 µM) | 340,000 compounds, 0.031% hits | AID 540263, 2011; calls by dose curve; also: nearly all actives have a fitted effect of over 15% in size
#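 Inhibition scored from the CFP 486 nm/YFP 530 nm FRET ratio 45 min after adding 0.125 microM importin beta to 50 nM Rango biosensor preincubated 5 min with compound (room temperature, PBS with DTT, Tween-20, BSA). No-importin wells as positive control.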
# KAT2A inh = qHTS Assay for Inhibitors of GCN5L2; Histone acetyltransferase KAT2A (Homo sapiens), Q92830; GCN5L2 HAT assay, ThioGlo1 CoA-SH fluorescence; Potency, µM (top dose mostly 58.9 µM), usual class: inhibitors; 390,000 compounds, 0.21% hits
#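 ThioGlo1-coupled HAT assay: 20nM GCN5L2, 70uM acetyl-CoA, 75uM H3(1-25) peptide, pH 7.5. Fluorescence read at 340/540nm at start and after 20 min at room temperature.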
# VDR inhibitor = Inhibitors of the vitamin D receptor (VDR): qHTS; AID 504847, 2011; Vitamin D3 receptor (Homo sapiens), P11473; Potency, µM, most hits filed as inhibitors; 400,000 compounds, 0.93% hits; VDR-SRC2-3 peptide fluorescence polarization, 2 h
#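 After 23 nl compound addition and a short centrifugation, plates sat for 2 hours at ambient temperature; polarization of fluorescence then indicated loss of VDR binding to peptide SRC2-3.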
# A number is an active result; – = inactive; ? = inconclusive; · = no result given. Unless noted, calls follow the shape of the dose curve; as a rule, active = well fitted curve in the direction sought with a large enough effect; inconclusive = small, poorly fitted or top-dose-only effect, or another doubt; inactive = no such curve, though single readings can be large; an effect the other way counts as inactive or inconclusive.
SMILES,Rango dissoc inh,PI5P4K alpha inh,PLK1 PBD inh,Rango-impB inh,KAT2A inh,VDR inhibitor
CCCC(=O)Nc1nnc(S(=O)(=O)N(C)Cc2ccco2)s1,–,–,27µM,?,–,?
NC(C(=O)O)(c1ccc(P(=O)(O)O)cc1)C1CC1 (stereo not drawn),·,·,·,·,–,–
CN1CCN(NC(=O)c2cn(-c3ccccc3)nc2-c2cccs2)CC1,–,–,?,–,–,–
CC1CC(C)(C)NC(=S)S1 (stereo not drawn),–,–,24µM,–,–,–
Cc1ccc(CNC(=O)c2cccn2-c2nnc(N3CCCCC3)s2)cc1,·,·,·,·,–,–
CNC(=O)/C=C1\NC(C)(C)Cc2c1ccc1ccccc21,–,–,–,–,–,79µM
O=S(=O)(Nc1ccc(O)c2ccccc12)c1cccs1,–,–,12µM,–,–,?
CCC(=O)Nc1ccc(C2=Nn3c(nnc3C(C)C)SC2)cc1,–,–,24µM,–,–,–
Cc1cccc(NC(=O)C2CCN(S(=O)(=O)c3ccc4c(c3)CCCN4C(=O)C3CCC3)CC2)c1,·,·,·,·,–,–
COc1ccc(N2CC(NC(=O)COc3ccccc3C)CC2=O)cc1OC (stereo not drawn),·,·,·,·,–,–
Cc1cccc(NC(=O)Cn2cc(C(=O)C3CCCCC3)c3ccccc32)c1,·,·,·,·,–,–
O=C(OCc1ccccc1F)c1ccc(-c2nnn(Cc3ccccc3)n2)cc1,·,·,·,·,–,–
O=[N+]([O-])c1cccc(S(=O)(=O)N2CCCCC2)c1,–,–,–,–,–,–
Cc1cn(S(=O)(=O)c2ccc(F)c(Cl)c2)cn1,·,·,·,·,–,–
COc1ccc(CNC(=O)C2CCCN2C(=O)NCc2ccccc2)cc1 (stereo not drawn),–,–,–,–,–,–
O=C(CCc1ccccc1)N/N=C/c1cccc(O)c1,–,–,–,–,–,–
O=C(COC(=O)CCC(=O)c1ccc(F)cc1)Nc1ccccc1,–,–,–,–,–,–
CC1(C)CC(=O)c2cnc(N)nc2C1,–,–,27µM,–,–,?
CC(C)c1ccc(NC(=O)CSc2nc(=O)n(Cc3cccnc3)c3c2CCC3)cc1,·,·,·,·,–,–
COc1ccc(C=NNc2ccc(S(=O)(=O)Nc3ccccc3C(=O)O)cc2[N+](=O)[O-])c(OC)c1,–,-70.2,29.9µM,–,?,89.1µM
COc1ccccc1NC(=S)NNC(=S)Nc1ccc(OC(F)F)cc1,–,–,24µM,–,–,?
CC(C)N(C(=O)Nc1ccc2nsnc2c1)C(C)C,?,?,13µM,?,–,14µM
Cc1ccc(Cn2c(/C=C/c3ccco3)nc3ccccc32)cc1,?,-64,–,–,–,–
O=C(O)c1ccccc1NS(=O)(=O)c1ccc(NN=Cc2ccccc2F)c([N+](=O)[O-])c1,–,?,23.8µM,?,?,?
COc1cc(/C=C2\C(=O)N(c3cccc(C(=O)O)c3)N=C2C)ccc1OCc1ccccc1,·,–,1.06µM,·,·,·
SMILES,Rango dissoc inh,PI5P4K alpha inh,PLK1 PBD inh,Rango-impB inh,KAT2A inh,VDR inhibitor
CCc1ccccc1NC(=O)c1ncoc1-c1ccco1,·,·,·,·,–,–
Cc1ccc(-c2nc(C(=O)NC3CCCCCC3)no2)cc1,–,–,9.47µM,–,·,79.4µM
C=CCn1c(SCC(=O)c2ccc(O)c(O)c2)nnc1-c1cccnc1,–,-51,–,–,?,–
O=[N+]([O-])c1ccc(O)c(/C=N/Nc2ccccc2Cl)c1,–,–,27µM,–,?,–
O=C1/C(=C/c2cccnc2)Oc2cc(OS(=O)(=O)c3ccccc3)ccc21,–,·,–,–,–,50.1µM
COC(=O)c1c(SC)nc2ccccc2c1OCc1ccccc1C,·,·,·,·,–,–
NC(=O)SCC(=O)Nc1ccc(Cl)cc1,–,–,–,–,–,28µM
Cc1ccc(S(=O)(=O)Nc2nc3ccccc3nc2Nc2cccc(S(=O)(=O)N3CCCC3)c2)cc1,?,–,26.7µM,?,–,–
O=c1[nH]c2ccccc2c(O)c1-c1ccccc1[N+](=O)[O-],–,–,23.8µM,–,–,–
COc1ccc(-c2cn3cccnc3n2)cc1NC(=O)Nc1cc(C)ccc1C,·,·,·,·,–,–
O=C(CN(Cc1cccs1)C(=O)c1csnn1)NC1CCCC1,–,–,26.7µM,–,–,–
O=C1[C@H]2CCC=C[C@H]2[C@H](c2ccccc2Br)N1Cc1ccccc1,–,–,–,–,–,56µM
CCOc1ccccc1C1N=C(N)Nc2nc3ccccc3n21 (stereo not drawn),·,·,·,·,–,–
O=C(CCCn1c(=O)c2ccccc2n(Cc2cccc(Cl)c2)c1=O)NCCc1ccc(Cl)cc1,·,·,·,·,–,–
CCOc1ccc(CNC(=O)Cn2ccc3cc(S(=O)(=O)N4CCCC4)ccc32)cc1,–,–,26.7µM,–,–,–
O=C(O)c1ccc(N/N=C/C2=Cc3ccccc3OC2)cc1,?,–,24µM,?,–,–
O=C(Sc1cccc2cccnc12)c1ccc(F)cc1,·,·,·,·,–,·
COc1cc(/C=C2\SC(=O)N(Cc3ccc(F)cc3)C2=O)cc([N+](=O)[O-])c1O,–,?,27µM,–,–,?
COc1c2occc2c(OC)c2c(=O)cc(C)oc12,?,–,–,–,–,–
